Test results taken from PubChem BioAssay AID463190 (Sanford-Burnham Center for Chemical Genomics, 2010).
The whole screen tested about 330,000 compounds, of which about 7,300 (2.2%) were called active. What follows is part of a selection rich in actives, with near analogues and random picks from the rest. Unmarked numbers belong to inactive results.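 How the source made its calls: active means inhibition of at least 40%; inactive means the rest.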

Test: growth inhibition of tim10-1 ts yeast – luminescence, uHTS, primary screen (AID 463190);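 further: mutant grown at 25 °C; 0% = DMSO wells with yeast and 100% = wells holding no yeast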
Details: S. cerevisiae tim10-1 ts strain growth, BacTiter-Glo, 24 h; at 20 µM; hits give high values

| SMILES | inhibition |
| --- | --- |
| CC1C2Cn3c(nc4ccccc43)C1N(C)O2 (stereo not given) | -11.3% |
| COc1ccc2c(c1O)-c1cccc3c1[C@@H](C2)N(C)CC3 | -10% |
| CCCCCn1c(=O)c(C(=O)NCc2ccccc2)c(O)c2ccccc21 | -27.8% |
| O=C1NC(=O)N(c2ccccc2)C(=O)/C1=C/c1ccc([N+](=O)[O-])s1 | 81.2% (active) |
| COc1ccc(N2C(=O)/C(=C/c3ccco3)C(=O)NC2=S)cc1 | 23.1% |
| COc1cccc(N2C(=O)NC(=O)/C(=C\c3cn(C)c4ccccc34)C2=O)c1 | 13.4% |
| COC(=O)C1=C(c2ccc(F)cc2OCc2ccccc2)C[C@@H]2CC[C@H]1N2C(=O)NCc1ccc2[nH]ccc2c1 | 9.44% |
| CCNc1nc2[nH]c(=O)c3c(c2s1)OC(N)=C(C#N)C3c1cccs1 (stereo not given) | -13.5% |
| N#CC1=C(N)Oc2c(c(=O)oc3ccccc23)C1c1ccccc1OC(=O)c1cccs1 (stereo not given) | 46.4% (active) |
| CCc1ccc(OCC(=O)N2CCN(CC(=O)Nc3ccccc3Cl)CC2)cc1 | 12.7% |
| O=C(O)c1ccccc1NC(=O)C1C2CCC(O2)C1C(=O)O (stereo not given) | -7.62% |
| Cc1nc2ccccn2c1P(=S)(N1CCCCC1)N1CCCCC1 | 56.2% (active) |
| COc1cccc(N2C(=O)NC(=O)/C(=C\c3ccc([N+](=O)[O-])s3)C2=O)c1 | 70.3% (active) |
| O=C(CCCn1c(=O)[nH]c2cc(Cl)ccc2c1=O)N1CCC2(CC1)OCCO2 | 17.3% |
| O=C(COc1ccc2ccccc2c1)N1CCN(Cc2ccncc2)CC1 | 24.7% |
| COC(=O)C1=C(c2cc3ccccc3s2)C[C@@H]2CC[C@H]1N2C(=O)NCCO | -17% |
| CCCCn1c(=O)c(C(=O)Nc2ccccc2Cl)c(O)c2ccccc21 | 2.29% |
| O=C(O)CCn1cc(C=C2C(=O)NC(=S)NC2=O)c(-c2cccc(Br)c2)n1 | 23.4% |
| CC(=O)N(C1=NCCCS1)c1ccccc1F | 3.96% |
| CNP1(NC)=Nc2nn(-c3ccccc3)c(N)c2C(c2ccccc2)=N1 | -2.7% |
| COP(=O)(OC)C(NC(=O)c1ccc(C)cc1)C(Cl)(Cl)Cl (stereo not given) | 11% |
| CN(C)C(=O)Oc1cc(=O)n2c3c(cccc13)CCC2 | 13.3% |
| CCCCCn1c(=O)c(C(=O)Nc2c(C)n(C)n(-c3ccccc3)c2=O)c(O)c2ccccc21 | 45.4% (active) |
| O=C1C2(Cl)C3(Cl)C4(Cl)C(Cl)(Cl)C5(Cl)C3(Cl)C1(Cl)C5(Cl)C24Cl (stereo not given) | -91.8% |
| Fc1ccc(C2N3CCCN23)cc1 (stereo not given) | -13.4% |
